From article PMC7862700, “An all-to-all approach to the identification of sequence-specific readers for epigenetic DNA modifications on cytosine”

How the values were obtained:
Experiment in all cases: DAPPL (digital affinity profiling via proximity ligation, sequencing); 10 mM Tris-HCl pH 7.5, 50 mM NaCl, 1 mM DTT, 4% glycerol, room temperature, 30 min; GST-TFs on glutathione beads, 16-mer random dsDNA library, 0.1% formaldehyde crosslink after washing; high values mean tight binding
FLI1 = target: T1, FLI1 (Homo sapiens, UniProt Q01543 1-452); details: protein: recombinant; tags: N-terminal GST; dsDNA, one strand shown
T1 sequence: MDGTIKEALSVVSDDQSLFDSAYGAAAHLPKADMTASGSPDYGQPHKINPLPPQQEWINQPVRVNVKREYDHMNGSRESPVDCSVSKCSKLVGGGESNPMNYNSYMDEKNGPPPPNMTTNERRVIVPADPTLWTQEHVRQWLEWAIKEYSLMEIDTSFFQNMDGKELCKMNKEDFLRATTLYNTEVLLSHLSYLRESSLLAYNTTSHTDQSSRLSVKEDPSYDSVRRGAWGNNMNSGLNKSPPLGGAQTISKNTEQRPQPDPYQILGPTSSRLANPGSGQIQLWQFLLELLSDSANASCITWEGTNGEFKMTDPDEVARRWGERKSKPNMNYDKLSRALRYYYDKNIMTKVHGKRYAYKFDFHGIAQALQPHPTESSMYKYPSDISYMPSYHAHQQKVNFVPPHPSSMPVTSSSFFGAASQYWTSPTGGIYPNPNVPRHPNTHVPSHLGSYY
Procedure, shortened: (§1)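 After expression in yeast as GST fusions, human transcription factors were bound to glutathione beads, DNA-barcoded and mixed with a tag-only sample. The pools were incubated with 200 nmole of a 16-mer random double-stranded DNA library in Tris/NaCl/DTT/glycerol buffer (30 min, room temperature), washed and crosslinked with 0.1% formaldehyde. Proximity ligation with BsaI/T4 ligase ran for 1 h at 37 °C, before PCR amplification and sequencing on an Illumina NextSeq500. Binding signal is a hexamer's read frequency for a factor divided by its frequency for the tag-only sample.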

ELK1 = target: T2, ELK1 (Homo sapiens, UniProt P19419 1-428); details: protein: recombinant; tags: N-terminal GST; dsDNA, one strand shown
T2 sequence: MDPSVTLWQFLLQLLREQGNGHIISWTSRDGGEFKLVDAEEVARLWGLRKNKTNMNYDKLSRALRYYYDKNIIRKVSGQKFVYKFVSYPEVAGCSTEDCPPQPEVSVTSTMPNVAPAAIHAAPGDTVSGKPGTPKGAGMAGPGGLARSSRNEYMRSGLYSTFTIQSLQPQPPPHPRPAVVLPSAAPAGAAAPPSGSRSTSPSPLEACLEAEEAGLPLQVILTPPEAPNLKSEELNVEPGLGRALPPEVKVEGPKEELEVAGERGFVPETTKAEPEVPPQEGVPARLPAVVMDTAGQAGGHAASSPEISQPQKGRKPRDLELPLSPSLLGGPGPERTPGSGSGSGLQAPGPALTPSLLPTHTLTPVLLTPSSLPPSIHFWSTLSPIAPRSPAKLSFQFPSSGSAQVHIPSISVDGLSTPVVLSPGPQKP
Procedure, shortened: as §1

GABPA = target: T3, GABPA (Homo sapiens, UniProt Q06546 1-454); details: protein: recombinant; tags: N-terminal GST; dsDNA, one strand shown
T3 sequence: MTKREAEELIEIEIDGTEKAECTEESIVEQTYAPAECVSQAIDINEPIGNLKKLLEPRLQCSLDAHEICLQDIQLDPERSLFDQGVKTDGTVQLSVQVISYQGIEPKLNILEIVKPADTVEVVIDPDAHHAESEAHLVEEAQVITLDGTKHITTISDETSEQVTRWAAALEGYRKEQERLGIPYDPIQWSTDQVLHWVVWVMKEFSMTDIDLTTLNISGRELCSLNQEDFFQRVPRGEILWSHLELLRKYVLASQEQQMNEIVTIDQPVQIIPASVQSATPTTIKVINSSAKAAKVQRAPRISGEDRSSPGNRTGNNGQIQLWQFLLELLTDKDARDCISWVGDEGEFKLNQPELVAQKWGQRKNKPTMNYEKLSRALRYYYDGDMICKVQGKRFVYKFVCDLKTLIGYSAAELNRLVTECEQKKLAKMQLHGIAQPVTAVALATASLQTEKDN
Procedure, shortened: as §1

ERG = target: T4, ERG (Homo sapiens, UniProt P11308 1-479); details: protein: recombinant; tags: N-terminal GST; dsDNA, one strand shown
T4 sequence: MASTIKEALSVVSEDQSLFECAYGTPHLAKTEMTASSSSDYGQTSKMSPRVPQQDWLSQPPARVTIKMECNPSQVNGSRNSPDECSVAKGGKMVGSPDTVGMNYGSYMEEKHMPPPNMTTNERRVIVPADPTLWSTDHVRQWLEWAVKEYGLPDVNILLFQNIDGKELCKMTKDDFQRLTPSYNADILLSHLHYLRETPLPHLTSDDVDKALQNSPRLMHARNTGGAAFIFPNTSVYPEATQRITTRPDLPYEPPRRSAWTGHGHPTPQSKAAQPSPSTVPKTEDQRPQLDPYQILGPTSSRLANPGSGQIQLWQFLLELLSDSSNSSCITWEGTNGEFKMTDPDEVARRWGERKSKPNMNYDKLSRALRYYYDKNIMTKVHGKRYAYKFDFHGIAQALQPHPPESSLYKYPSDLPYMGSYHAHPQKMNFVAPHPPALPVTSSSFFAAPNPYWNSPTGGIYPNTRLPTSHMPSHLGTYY
Procedure, shortened: as §1

ELF1 = ELF1 (Homo sapiens, UniProt P32519 1-619); details: protein: recombinant; tags: N-terminal GST; dsDNA, one strand shown
ELF1, sequence (P32519 whole entry): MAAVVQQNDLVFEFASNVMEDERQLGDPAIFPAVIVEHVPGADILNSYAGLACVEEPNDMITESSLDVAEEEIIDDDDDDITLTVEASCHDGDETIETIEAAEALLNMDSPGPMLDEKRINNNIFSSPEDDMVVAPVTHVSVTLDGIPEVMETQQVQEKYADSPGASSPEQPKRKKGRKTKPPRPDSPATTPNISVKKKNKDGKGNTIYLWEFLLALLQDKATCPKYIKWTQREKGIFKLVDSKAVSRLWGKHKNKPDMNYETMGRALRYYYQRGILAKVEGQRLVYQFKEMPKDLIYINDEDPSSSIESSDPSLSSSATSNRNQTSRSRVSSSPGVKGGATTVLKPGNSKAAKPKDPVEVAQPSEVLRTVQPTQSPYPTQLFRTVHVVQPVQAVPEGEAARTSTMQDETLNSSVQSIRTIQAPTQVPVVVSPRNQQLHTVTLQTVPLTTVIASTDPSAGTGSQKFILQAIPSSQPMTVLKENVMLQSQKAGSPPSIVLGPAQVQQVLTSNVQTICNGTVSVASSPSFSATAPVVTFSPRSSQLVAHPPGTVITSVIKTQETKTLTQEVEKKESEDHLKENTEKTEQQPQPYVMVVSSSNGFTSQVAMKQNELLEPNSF
Procedure, shortened: as §1

EHF = target: T5, EHF (Homo sapiens, UniProt Q9NZC4 1-300); details: protein: recombinant; tags: N-terminal GST; dsDNA, one strand shown
T5 sequence: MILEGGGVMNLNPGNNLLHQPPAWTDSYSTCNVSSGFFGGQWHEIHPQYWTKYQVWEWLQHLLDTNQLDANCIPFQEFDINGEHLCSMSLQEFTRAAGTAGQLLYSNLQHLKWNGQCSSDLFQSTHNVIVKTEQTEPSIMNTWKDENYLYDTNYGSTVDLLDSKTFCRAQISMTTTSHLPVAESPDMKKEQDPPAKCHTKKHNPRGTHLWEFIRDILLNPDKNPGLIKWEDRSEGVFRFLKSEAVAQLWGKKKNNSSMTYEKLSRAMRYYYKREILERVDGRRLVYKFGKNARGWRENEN
Procedure, shortened: as §1

SPI1 = SPI1 (Homo sapiens, UniProt P17947 1-270); details: protein: recombinant; tags: N-terminal GST; dsDNA, one strand shown
Procedure, shortened: as §1

SPIB = SPIB (Homo sapiens, UniProt Q01892 1-262); details: protein: recombinant; tags: N-terminal GST; dsDNA, one strand shown
SPIB, sequence (Q01892 whole entry): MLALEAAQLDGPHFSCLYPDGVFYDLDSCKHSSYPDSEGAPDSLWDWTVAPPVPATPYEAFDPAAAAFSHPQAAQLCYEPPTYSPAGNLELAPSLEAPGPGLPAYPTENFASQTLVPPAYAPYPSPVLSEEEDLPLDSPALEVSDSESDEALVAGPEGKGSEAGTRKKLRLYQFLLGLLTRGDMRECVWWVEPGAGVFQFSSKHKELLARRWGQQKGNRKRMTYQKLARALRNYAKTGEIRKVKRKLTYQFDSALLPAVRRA
Procedure, shortened: as §1

ELK3 = target: T6, ELK3 (Homo sapiens, UniProt P41970 1-407); details: protein: recombinant; tags: N-terminal GST; dsDNA, one strand shown
T6 sequence: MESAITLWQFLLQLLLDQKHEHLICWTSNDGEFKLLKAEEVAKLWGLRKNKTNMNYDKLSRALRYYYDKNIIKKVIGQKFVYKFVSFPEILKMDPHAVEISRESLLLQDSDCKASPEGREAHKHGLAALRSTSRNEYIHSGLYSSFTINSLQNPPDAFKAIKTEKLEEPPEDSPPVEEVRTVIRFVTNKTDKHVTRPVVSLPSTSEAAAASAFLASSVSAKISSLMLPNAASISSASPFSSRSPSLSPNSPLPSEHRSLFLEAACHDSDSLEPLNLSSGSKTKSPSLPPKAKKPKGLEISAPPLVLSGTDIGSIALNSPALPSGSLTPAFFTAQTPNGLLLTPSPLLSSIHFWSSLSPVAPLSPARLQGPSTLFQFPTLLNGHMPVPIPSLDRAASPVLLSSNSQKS
Procedure, shortened: as §1

FEV = target: T7, FEV (Homo sapiens, UniProt Q99581 1-238); details: protein: recombinant; tags: N-terminal GST; dsDNA, one strand shown
T7 sequence: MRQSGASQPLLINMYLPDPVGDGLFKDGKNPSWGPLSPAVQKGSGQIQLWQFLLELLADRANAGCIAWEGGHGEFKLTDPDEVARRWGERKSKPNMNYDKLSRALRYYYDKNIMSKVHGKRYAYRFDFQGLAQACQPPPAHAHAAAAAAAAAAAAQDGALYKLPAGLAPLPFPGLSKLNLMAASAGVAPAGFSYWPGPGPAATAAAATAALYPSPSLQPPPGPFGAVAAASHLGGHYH
Procedure, shortened: as §1

ETV5 = ETV5 (Homo sapiens, UniProt P41161 1-510); details: protein: recombinant; tags: N-terminal GST; dsDNA, one strand shown
ETV5, sequence (P41161 whole entry): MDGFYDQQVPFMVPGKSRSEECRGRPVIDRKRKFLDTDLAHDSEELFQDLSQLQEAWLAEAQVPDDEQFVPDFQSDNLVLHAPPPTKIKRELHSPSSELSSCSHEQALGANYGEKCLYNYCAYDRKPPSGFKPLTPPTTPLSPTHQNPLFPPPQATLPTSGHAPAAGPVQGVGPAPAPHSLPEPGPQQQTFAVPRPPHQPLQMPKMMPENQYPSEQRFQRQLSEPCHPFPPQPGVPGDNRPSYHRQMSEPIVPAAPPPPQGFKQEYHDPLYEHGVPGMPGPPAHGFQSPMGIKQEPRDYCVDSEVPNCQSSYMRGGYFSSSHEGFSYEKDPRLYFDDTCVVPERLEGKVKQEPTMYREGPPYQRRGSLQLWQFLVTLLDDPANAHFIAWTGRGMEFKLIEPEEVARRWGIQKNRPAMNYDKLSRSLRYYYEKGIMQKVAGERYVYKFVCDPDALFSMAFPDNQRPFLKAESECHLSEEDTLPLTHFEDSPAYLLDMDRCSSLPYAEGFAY
Procedure, shortened: as §1

HSF1 = HSF1 (Homo sapiens, UniProt Q00613 1-529); details: protein: recombinant; tags: N-terminal GST; chain copies: 3; dsDNA, one strand shown
HSF1, sequence (Q00613 whole entry): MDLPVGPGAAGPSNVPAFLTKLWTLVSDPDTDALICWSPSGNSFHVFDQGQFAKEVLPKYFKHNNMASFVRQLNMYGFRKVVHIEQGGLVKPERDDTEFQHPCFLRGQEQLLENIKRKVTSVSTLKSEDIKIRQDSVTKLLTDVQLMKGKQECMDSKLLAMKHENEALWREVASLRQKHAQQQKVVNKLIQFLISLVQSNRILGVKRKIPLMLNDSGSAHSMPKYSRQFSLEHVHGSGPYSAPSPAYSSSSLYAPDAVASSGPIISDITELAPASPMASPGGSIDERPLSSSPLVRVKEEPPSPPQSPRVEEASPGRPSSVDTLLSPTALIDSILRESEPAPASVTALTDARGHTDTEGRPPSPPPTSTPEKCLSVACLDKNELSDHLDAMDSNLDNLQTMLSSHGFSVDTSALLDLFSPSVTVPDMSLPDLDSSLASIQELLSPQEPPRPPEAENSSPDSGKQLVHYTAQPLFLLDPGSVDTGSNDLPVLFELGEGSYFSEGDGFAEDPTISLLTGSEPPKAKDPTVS
Procedure, shortened: as §1

SPIC = target: T8, SPIC (Homo sapiens, UniProt Q8N5J4 1-248); details: protein: recombinant; tags: N-terminal GST; dsDNA, one strand shown
T8 sequence: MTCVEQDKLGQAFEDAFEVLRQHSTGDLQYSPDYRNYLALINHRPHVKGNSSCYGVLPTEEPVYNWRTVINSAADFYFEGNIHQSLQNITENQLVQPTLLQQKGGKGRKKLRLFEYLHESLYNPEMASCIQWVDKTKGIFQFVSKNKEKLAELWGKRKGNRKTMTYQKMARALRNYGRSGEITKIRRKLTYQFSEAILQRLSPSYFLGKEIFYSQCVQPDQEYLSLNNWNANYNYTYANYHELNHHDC
Procedure, shortened: as §1

ELF4 = ELF4 (Homo sapiens, UniProt Q99607 1-663); details: protein: recombinant; tags: N-terminal GST; dsDNA, one strand shown
ELF4, sequence (Q99607 whole entry): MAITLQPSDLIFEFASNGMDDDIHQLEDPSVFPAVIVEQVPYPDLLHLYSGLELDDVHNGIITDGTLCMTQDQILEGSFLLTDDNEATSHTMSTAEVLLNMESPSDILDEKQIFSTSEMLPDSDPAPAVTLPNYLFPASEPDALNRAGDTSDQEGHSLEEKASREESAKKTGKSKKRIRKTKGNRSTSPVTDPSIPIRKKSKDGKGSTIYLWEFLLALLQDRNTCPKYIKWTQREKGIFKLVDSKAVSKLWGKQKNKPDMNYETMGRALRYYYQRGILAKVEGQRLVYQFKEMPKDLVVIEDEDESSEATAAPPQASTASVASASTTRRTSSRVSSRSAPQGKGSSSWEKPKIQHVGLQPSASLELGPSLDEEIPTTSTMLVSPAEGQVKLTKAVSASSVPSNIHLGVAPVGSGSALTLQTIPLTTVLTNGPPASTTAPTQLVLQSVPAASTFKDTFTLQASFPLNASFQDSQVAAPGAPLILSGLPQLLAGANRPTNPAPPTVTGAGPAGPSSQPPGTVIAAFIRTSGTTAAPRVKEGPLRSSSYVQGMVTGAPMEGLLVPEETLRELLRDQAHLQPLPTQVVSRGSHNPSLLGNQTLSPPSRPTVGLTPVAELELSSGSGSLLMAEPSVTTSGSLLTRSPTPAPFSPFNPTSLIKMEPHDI
Procedure, shortened: as §1

ELK4 = target: T9, ELK4 (Homo sapiens, UniProt P28324-2 1-405); details: protein: recombinant; tags: N-terminal GST; dsDNA, one strand shown
T9 sequence: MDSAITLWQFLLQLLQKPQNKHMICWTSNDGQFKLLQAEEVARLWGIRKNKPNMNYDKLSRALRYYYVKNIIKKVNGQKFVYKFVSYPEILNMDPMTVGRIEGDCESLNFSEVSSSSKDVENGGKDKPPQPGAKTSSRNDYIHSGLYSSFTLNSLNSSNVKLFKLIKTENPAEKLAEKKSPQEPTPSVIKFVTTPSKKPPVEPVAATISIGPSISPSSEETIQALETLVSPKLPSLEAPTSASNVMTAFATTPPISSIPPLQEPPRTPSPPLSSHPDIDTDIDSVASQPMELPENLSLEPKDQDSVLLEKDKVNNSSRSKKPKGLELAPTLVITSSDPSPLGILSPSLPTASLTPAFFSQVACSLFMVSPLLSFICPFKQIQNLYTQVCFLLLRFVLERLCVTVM
Procedure, shortened: as §1

ETV2 = target: T10, ETV2 (Homo sapiens, UniProt O00321 1-342); details: protein: recombinant; tags: N-terminal GST; dsDNA, one strand shown
T10 sequence: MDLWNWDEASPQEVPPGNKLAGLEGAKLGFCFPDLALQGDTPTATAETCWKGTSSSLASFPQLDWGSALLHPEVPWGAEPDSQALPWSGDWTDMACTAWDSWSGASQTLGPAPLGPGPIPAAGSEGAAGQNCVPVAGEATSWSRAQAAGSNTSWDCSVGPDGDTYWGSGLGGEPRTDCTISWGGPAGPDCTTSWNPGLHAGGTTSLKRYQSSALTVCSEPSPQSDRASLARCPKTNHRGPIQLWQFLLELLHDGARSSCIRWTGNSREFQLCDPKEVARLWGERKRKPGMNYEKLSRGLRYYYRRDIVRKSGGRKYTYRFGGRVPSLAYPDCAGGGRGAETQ
Procedure, shortened: as §1

ELF3 = target: T11, ELF3 (Homo sapiens, UniProt P78545 1-371); details: protein: recombinant; tags: N-terminal GST; dsDNA, one strand shown
T11 sequence: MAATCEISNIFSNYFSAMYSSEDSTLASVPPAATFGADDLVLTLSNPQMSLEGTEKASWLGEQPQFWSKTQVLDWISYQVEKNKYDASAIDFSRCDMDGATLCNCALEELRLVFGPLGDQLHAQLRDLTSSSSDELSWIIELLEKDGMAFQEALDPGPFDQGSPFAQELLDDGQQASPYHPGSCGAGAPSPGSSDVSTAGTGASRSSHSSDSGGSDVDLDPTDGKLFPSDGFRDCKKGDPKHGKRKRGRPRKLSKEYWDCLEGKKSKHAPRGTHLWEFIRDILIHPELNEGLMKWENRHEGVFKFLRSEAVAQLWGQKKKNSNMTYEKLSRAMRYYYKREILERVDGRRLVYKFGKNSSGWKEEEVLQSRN
Procedure, shortened: as §1

CRX = CRX (Homo sapiens, UniProt O43186 1-299); details: protein: recombinant; tags: N-terminal GST; dsDNA, one strand shown
CRX, sequence (O43186 whole entry): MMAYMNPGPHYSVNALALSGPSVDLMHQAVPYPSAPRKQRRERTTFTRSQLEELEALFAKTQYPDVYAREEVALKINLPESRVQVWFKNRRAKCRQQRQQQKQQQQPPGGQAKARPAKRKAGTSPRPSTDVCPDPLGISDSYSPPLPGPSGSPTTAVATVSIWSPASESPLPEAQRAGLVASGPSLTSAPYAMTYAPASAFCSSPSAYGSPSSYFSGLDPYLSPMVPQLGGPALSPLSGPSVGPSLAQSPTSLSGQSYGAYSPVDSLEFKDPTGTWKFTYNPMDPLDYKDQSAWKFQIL
Procedure, shortened: as §1

ETV1 = ETV1 (Homo sapiens, UniProt P50549 1-477); details: protein: recombinant; tags: N-terminal GST; dsDNA, one strand shown
ETV1, sequence (P50549 whole entry): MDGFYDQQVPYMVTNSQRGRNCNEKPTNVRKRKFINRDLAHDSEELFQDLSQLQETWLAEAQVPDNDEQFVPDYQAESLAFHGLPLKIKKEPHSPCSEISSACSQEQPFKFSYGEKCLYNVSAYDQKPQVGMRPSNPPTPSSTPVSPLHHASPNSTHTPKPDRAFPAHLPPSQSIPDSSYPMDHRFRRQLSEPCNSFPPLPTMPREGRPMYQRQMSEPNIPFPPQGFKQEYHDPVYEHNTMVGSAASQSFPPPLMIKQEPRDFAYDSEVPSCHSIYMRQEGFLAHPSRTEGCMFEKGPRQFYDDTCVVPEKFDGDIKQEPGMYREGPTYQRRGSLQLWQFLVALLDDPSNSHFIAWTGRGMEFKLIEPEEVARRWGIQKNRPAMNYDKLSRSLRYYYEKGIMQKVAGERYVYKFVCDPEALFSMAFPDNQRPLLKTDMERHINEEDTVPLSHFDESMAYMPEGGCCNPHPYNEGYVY
Procedure, shortened: as §1

Q: Which results are given for ACCCAT?
A: binding signal (FLI1): 1.18 fold enrichment (6-mer frequency, TF over GST control); binding signal (ELK1): 1.21 fold enrichment (6-mer frequency, TF over GST control); binding signal (GABPA): 1.33 fold enrichment (6-mer frequency, TF over GST control); binding signal (ERG): 1.23 fold enrichment (6-mer frequency, TF over GST control); binding signal (ELF1): 1.25 fold enrichment (6-mer frequency, TF over GST control); binding signal (EHF): 1.16 fold enrichment (6-mer frequency, TF over GST control); binding signal (SPI1): 1.17 fold enrichment (6-mer frequency, TF over GST control); binding signal (SPIB): 1.33 fold enrichment (6-mer frequency, TF over GST control); binding signal (ELK3): 1.24 fold enrichment (6-mer frequency, TF over GST control); binding signal (FEV): 1.17 fold enrichment (6-mer frequency, TF over GST control); binding signal (ETV5): 1.25 fold enrichment (6-mer frequency, TF over GST control); binding signal (HSF1): 1.05 fold enrichment (6-mer frequency, TF over GST control); binding signal (SPIC): 1.15 fold enrichment (6-mer frequency, TF over GST control); binding signal (ELF4): 1.25 fold enrichment (6-mer frequency, TF over GST control); binding signal (ELK4): 1.17 fold enrichment (6-mer frequency, TF over GST control); binding signal (ETV2): 1.18 fold enrichment (6-mer frequency, TF over GST control); binding signal (ELF3): 1.23 fold enrichment (6-mer frequency, TF over GST control); binding signal (CRX): 1.06 fold enrichment (6-mer frequency, TF over GST control); binding signal (ETV1): 1.19 fold enrichment (6-mer frequency, TF over GST control)
